± gives the standard deviation.
Columns and labels:
Details in all cases: modulator concentration 10 µM
[1] = tested on: RAW-Dual (murine macrophage reporter line); assay: NF-kB reporter (SEAP) activity fold change vs agonist alone; higher = enhanced NF-kB activity
In short: (§1)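 Compound reached 10 μM final in each well by pin transfer, onto RAW-Dual murine macrophage reporter cells seeded at 50 000 per well in 384-well plates. After 1 hour at 37 °C, the cells were stimulated overnight with a PRR agonist. SEAP in the supernatant was read with QUANTI-Blue at 620 nm absorbance for NF-κB, and Lucia luciferase was read with QUANTI-Luc luminescence for IRF. Each signal was turned into fold change against the mean agonist-only control on the same plate, and two replicate plates were averaged with propagated errors.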

[2] = tested on: RAW-Dual (murine macrophage reporter line); assay: IRF reporter (Lucia luciferase) activity fold change vs agonist alone; higher = enhanced IRF activity
In short: as §1

[3] = tested on: RAW-Dual (murine macrophage reporter line); assay: viability score (confluency relative to resting cells, overnight) (fraction); higher = more viable, active = viable (0.7 or more)
In short: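 Confluency was the readout: RAW-Dual macrophages were imaged with IncuCyte after an overnight exposure to compound at 10 μM final. IncuCyte software produced two masks over all imaged wells. The viability score expresses confluency against resting cells, and both masks had to exceed 70% of resting cells for a compound to meet the cutoff.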

[4] = agonist: CpG ODN 1826 0.5 ug/mL

| SMILES | NF-kB reporter [1, 4] | NF-kB reporter ([1]; agonist: LPS 0.1 ug/mL) | NF-kB reporter ([1]; agonist: MPLA […]) | IRF reporter ([2]; agonist: 3'3'-cGAMP 10 ug/mL) | IRF reporter ([2]; agonist: LPS 0.1 ug/mL) | IRF reporter ([2]; agonist: MPLA […]) | viability score [3] |
| --- | --- | --- | --- | --- | --- | --- | --- |
| CCNc1cc(C)nc(Nc2ccc(NC(=O)c3ccc(OC)c(OC)c3)cc2)n1 | 0.118 ± 0.0094 | 1.32 ± 0.11 | 1.74 ± 0.17 | 0.72 ± 0.023 | 1.19 ± 0.18 | 1.29 ± 0.27 | 0.977 (active) |
| Cl.Cl.NC1=NN(c2ccc(N)cc2)CC1 | 0.251 ± 0.043 | 1 ± 0.084 | 0.991 ± 0.13 | 0.763 ± 0.035 | 1.34 ± 0.28 | 1.22 ± 0.15 | 1 (active) |
| Cc1ccc(OCC(=O)N2CCN(c3ccc(-n4cncn4)nn3)CC2)c(C(C)(C)C)c1 | 1.11 ± 0.13 | 0.971 ± 0.085 | 1.27 ± 0.037 | 0.964 ± 0.07 | 0.948 ± 0.099 | 0.87 ± 0.15 | 0.999 (active) |
| NC(=O)c1ccc(N2CCOCC2)c([N+](=O)[O-])c1 | 1.04 ± 0.087 | 1 ± 0.089 | 0.935 ± 0.026 | 0.984 ± 0.067 | 1.02 ± 0.05 | 1.01 ± 0.1 | 0.993 (active) |
| Cc1nc(SCC(=O)N2CCCCCC2)[nH]c(=O)c1C | 1.15 ± 0.077 | 1.17 ± 0.14 | 0.909 ± 0.04 | 1 ± 0.064 | 1.07 ± 0.14 | 0.977 ± 0.3 | 1 (active) |
| CCCCc1nc(Cl)c(CO)n1Cc1ccc(-c2ccccc2-c2nnn[nH]2)cc1 [Prestw-1433] | 1.2 ± 0.29 | 1.08 ± 0.054 | 1.02 ± 0.065 | 0.944 ± 0.034 | 1.29 ± 0.14 | 1.32 ± 0.19 | 1 (active) |
| NCCCC[C@H](N[C@@H](CCc1ccccc1)C(=O)O)C(=O)N1CCC[C@H]1C(=O)O | 1.01 ± 0.076 | 0.997 ± 0.097 | 0.97 ± 0.033 | 1.26 ± 0.25 | 0.999 ± 0.049 | 1.07 ± 0.17 | 0.996 (active) |
| N=C1NC(=O)C(=Cc2ccc(-c3ccc(F)cc3)o2)S1 | 0.507 ± 0.047 | 0.632 ± 0.042 | 0.964 ± 0.043 | 1.02 ± 0.17 | 0.989 ± 0.15 | 0.798 ± 0.13 | 1 (active) |
| CCOc1ccc(CN2CCN(c3cc(C)nc4c5c(C)cc(C)nc5nn34)CC2)cc1 | 0.944 ± 0.08 | 1.04 ± 0.077 | 1.02 ± 0.022 | 1.05 ± 0.1 | 1 ± 0.14 | 0.96 ± 0.26 | 1 (active) |
| CS(=O)(=O)N(CC(=O)Nc1ccccc1Br)c1ccc(Cl)c(C(F)(F)F)c1 | 0.796 ± 0.13 | 0.971 ± 0.076 | 0.77 ± 0.072 | 1.15 ± 0.055 | 1.13 ± 0.23 | 1.2 ± 0.15 | 0.999 (active) |
| COc1cccc(-c2ccc(NC(=O)C3=C(C(=O)O)CCC3)c(F)c2)c1 | 0.954 ± 0.25 | 0.806 ± 0.088 | 1.01 ± 0.088 | 2.42 ± 0.23 | 2.04 ± 0.35 | 1.38 ± 0.24 | 0.91 (active) |
| Cl.Cl.OCCN1CCN(CC/C=C2/c3ccccc3Sc3ccc(C(F)(F)F)cc32)CC1 | 1.01 ± 0.046 | 1.03 ± 0.13 | 1.04 ± 0.1 | 0.959 ± 0.058 | 1.13 ± 0.23 | 1.22 ± 0.28 | 1.02 (active) |
| O=C(O)CCC(=O)Nc1ccc(Br)cc1C(=O)c1ccc(Cl)cc1 | 0.993 ± 0.08 | 1.05 ± 0.058 | 0.951 ± 0.066 | 0.986 ± 0.031 | 1.31 ± 0.19 | 1.08 ± 0.18 | 1.01 (active) |
| Cc1ccc2[nH]c(=O)c(-c3cc(-c4ccccc4)c4ccccc4n3)c(-c3ccccc3)c2c1 | 0.938 ± 0.081 | 1.1 ± 0.11 | 0.816 ± 0.051 | 1.08 ± 0.037 | 1.17 ± 0.19 | 1.04 ± 0.072 | 1.02 (active) |
| CCC(=O)N(CCC(c1ccccc1OC)C1CCOC(C)(C)C1)Cc1ccc(OC)cc1 (stereo not drawn) | 0.907 ± 0.072 | 0.986 ± 0.059 | 0.938 ± 0.056 | 1.04 ± 0.055 | 1.23 ± 0.29 | 1.04 ± 0.088 | 1.01 (active) |
| Cc1c(N=Cc2cc([N+](=O)[O-])ccc2O)c(=O)n(-c2ccccc2)n1C | 0.911 ± 0.055 | 0.995 ± 0.061 | 0.907 ± 0.089 | 0.917 ± 0.03 | 1.34 ± 0.15 | 1.18 ± 0.2 | 0.999 (active) |
| CC(C)(C)n1cnc2cc(N=Cc3ccc(Cl)cc3)ccc21 | 1.21 ± 0.14 | 1.01 ± 0.12 | 1.4 ± 0.055 | 0.888 ± 0.059 | 0.805 ± 0.048 | 0.996 ± 0.1 | 1 (active) |
| Cc1cccc(C)c1NC(=O)CC(C)c1ccccc1 (stereo not drawn) | 0.982 ± 0.31 | 1.12 ± 0.16 | 1.2 ± 0.14 | 1.03 ± 0.033 | 0.937 ± 0.25 | 1.17 ± 0.33 | 0.915 (active) |
| COC(=O)CNC(c1ccccc1)c1cc(Br)ccc1NC(=O)c1ccccc1 (stereo not drawn) | 1.06 ± 0.18 | 1.03 ± 0.12 | 1.33 ± 0.21 | 1.06 ± 0.035 | 1.16 ± 0.13 | 1.63 ± 0.19 | 1.01 (active) |
| COCCNCCOc1ccccc1C(C)C | 0.767 ± 0.12 | 1.03 ± 0.084 | 0.899 ± 0.069 | 0.895 ± 0.031 | 1.32 ± 0.26 | 1.26 ± 0.18 | 0.554 (inactive) |
| Cc1cc(C)c2c(c1)[C@@H](N(Cc1cc(C(F)(F)F)cc(C(F)(F)F)c1)c1nnn(C)n1)CCCN2C[C@H]1CC[C@H](C(=O)O)CC1 | 0.717 ± 0.054 | 0.861 ± 0.097 | 1.08 ± 0.036 | 0.985 ± 0.058 | 0.955 ± 0.033 | 1.09 ± 0.14 | 1.01 (active) |
| NC(=O)c1ncn([C@@H]2O[C@H](CO)[C@@H](O)[C@H]2O)n1 | 0.766 ± 0.17 | 1.07 ± 0.14 | 0.86 ± 0.084 | 1.16 ± 0.05 | 1.66 ± 0.22 | 1.77 ± 0.18 | 0.986 (active) |
| CCOc1ccccc1OCCCCOc1cccc(Br)c1 | 0.728 ± 0.06 | 1.05 ± 0.075 | 0.968 ± 0.067 | 1.19 ± 0.031 | 1.49 ± 0.24 | 1.2 ± 0.2 | 1 (active) |
| COc1ccc(-c2coc3cc(O)ccc3c2=O)cc1 | 0.956 ± 0.29 | 1.1 ± 0.1 | 0.992 ± 0.13 | 0.904 ± 0.034 | 1.06 ± 0.1 | 1.05 ± 0.17 | 1.01 (active) |
